PubChem BioAssay AID588345 (Broad Institute, 2011)
The whole screen tested about 1,300 compounds, of which about 850 (65%) were called active. Roughly 1% stayed inconclusive and do not appear here. No rule for the calls is given here. So high a share suggests a set chosen from earlier hits. The list is a sample of the results. Measured potencies and affinities stand elsewhere.

Molecular target: Dual specificity tyrosine-phosphorylation-regulated kinase 1A (Rattus norvegicus) (UniProt Q63470)
Experiment: rat Dyrk1A kinase inhibitors, dose response, biochemical, cherry-pick, plate reader, 2124-01 (AID 588345)
Conditions: Dyrk1A kinase biochemical assay; series mostly up to 12 µM; activity change, negative = inhibition: at the top concentration

Activity change, negative = inhibition, inactive:
O=S1(=O)N=C(N(Cc2cccs2)c2ccc(O)cc2)c2ccccc21 -39.4%
CCCCC(=O)Nc1cc(Cl)ccc1C(=O)O 2.42%
CC(C)CC(NC(=O)C1CCC(C)CC1)C(=O)Nc1ccc2c(c1)OCCO2 (configuration not stated) -0.401%
O=C(O)c1cc2ccccc2c2cc(Br)ccc12 6.75%
CCOCC(=O)Nc1nc2c(s1)C(=O)CC(C)(C)C2 -6.16%
O=C1CCCc2c1cc(C(=O)NCCCN1CCOCC1)c(=O)n2-c1ccc(Cl)cc1 15.7%
CCOc1ccccc1C(=O)Nc1ccccc1C(N)=O 16.9%
c1ccc2c(-c3nc(C4CCCCC4)no3)cc(-c3ccncc3)nc2c1 -12.2%
O=C(O)/C=C/c1ccc2noc(-c3ccccc3)c2c1 9.02%
O=C(/C=C/c1ccccc1)Nc1cccc(C(=O)NC2CC2)c1 -23.3%
COc1cccc(C(=O)NNC(=O)/C=C/c2ccccc2)c1 -0.825%
Nc1nonc1-n1nnc(C(=O)N/N=C\c2ccncc2)c1CN1CCCCC1 16.2%
COc1cc2cnc(-c3ccccc3)c(-c3ccc([N+](=O)[O-])cc3)c2cc1OC 5.36%
COC(=O)CSc1nc(N)c(C#N)c(C(C)C)c1C#N 4.01%
COc1ccc2nc3c(cc2c1)c(NC(=O)C1CCCO1)nn3CC(C)C (configuration not stated) -39%
N#Cc1nc(-c2cccs2)oc1NCc1ccccc1Cl 4.98%
Cc1cccc(Cl)c1OCCCCn1ccnc1 -0.832%
c1cncc(-c2nc(NCCCn3ccnc3)c3ccccc3n2)c1 -32%
COc1cc(O)c2c(=O)c3c(O)ccc(O)c3oc2c1 15.1%
O=C(NN1C(=O)/C(=C/c2ccc(O)c([N+](=O)[O-])c2)SC1=S)c1ccccc1Cl 12.1%
CCCCOc1cccc(C(=O)NC(=S)Nc2ccc(Cl)c(C(=O)O)c2)c1 4.19%
CC(C)c1nnc(NC(=O)Cn2nc(-c3ccc4c(c3)OCCO4)ccc2=O)s1 5.79%
CCC(=O)Nc1nc(-c2ccc3c(c2)OCCO3)cs1 -27.9%
c1ccc(Cc2nnc3sc(-c4ccc5c(c4)OCCO5)nn23)cc1 2.39%
CSCC(=O)Nc1nc(-c2ccc3c(c2)OCCO3)cs1 -45.8%
Cn1nnnc1Sc1ncnc2scc(-c3ccc[nH]3)c12 6.62%
COCCCN(C(C)=O)c1nc(-c2ccc(OC)cc2)cs1 1.75%
CCCn1cnc2scc(-c3ccc(OC)cc3)c2c1=O 8.44%
COc1cc(CO)cc(Br)c1OCc1cccnc1 -1.47%
COc1cccc(/C=N/n2c(COc3ccccc3)n[nH]c2=S)c1O -73.5%
COC(=O)C1=C(C)N(CCCC(=O)O)C(=O)NC1c1ccc(Cl)cc1 (configuration not stated) 1.53%
COc1ccc(-n2c(C)nc3cc(C(=O)NCc4ccc5c(c4)OCO5)ccc32)cc1 -5.27%
COc1ccc(-n2c(C)nc3cc(C(=O)NCc4ccco4)ccc32)cc1 6.49%
Cc1cccc(-n2nc3c(c2NC(=O)CCC2CCCCC2)CS(=O)C3)c1C (configuration not stated) 8.66%
Cc1noc(NS(=O)(=O)c2ccc(N/C=C\C(=O)c3ccc(Br)cc3)cc2)c1C 2.2%
COc1ccc(C(=O)Nc2nc3ccccc3[nH]2)cc1S(=O)(=O)N1CCOCC1 6.37%
C=CCN1C(=O)/C(=C/c2ccccc2)S/C1=N/c1nccs1 11.6%
CC(C)(C)NC(=O)C(=O)NC(=O)c1c(F)cccc1Cl -4.54%
O=C(c1ccc2c(c1)OCCCO2)N1CCCCC1 3.39%
CC(NC(=O)COC(=O)c1ccc([N+](=O)[O-])s1)c1ccccc1 (configuration not stated) -0.463%
C=CCOC(=O)C1=C(C)NC(=O)NC1c1ccc(Cl)cc1 (configuration not stated) 7.5%
COC(=O)c1nn(-c2ccc3c(c2)OCO3)cc1O 3.31%
CCOC(=O)C1=C(C)OC(N)=C(C#N)C1c1cc2c(cc1Br)OCO2 (configuration not stated) -18%
C=CCc1ccc(OCCOc2ccc(/C=N/n3cnnc3)cc2OCC)c(OC)c1 -4.21%
Cc1ccccc1C(=O)N1CCN(c2ccc(NC(=O)c3cccc(OC(C)C)c3)cc2)CC1 8.66%
O=C(Nc1ccc(F)cc1F)c1csc(-c2ccncc2)n1 -28.6%
O=C(Nc1ccc(Cl)cc1)c1csc(-c2ccncc2)n1 -0.305%
c1ccc(-c2nnc3sc(Cc4cccs4)nn23)cc1 -9.39%
COC(=O)[C@]1(CC(C)C)N[C@H](c2ccc(-c3cccc(Cl)c3)cc2)[C@@H]2C(=O)N(C)C(=O)[C@@H]21 7.87%
Cc1cccc(CNc2ncnc3ccc(-c4ccoc4)cc23)c1 15.7%
CN(C)/C=C1/Oc2c(ccc3ccccc23)C1=O 1.24%
COc1cc(-c2cn(S(=O)(=O)c3cccc4nsnc34)nc2N)cc(OC)c1OC -9.11%
CCn1c2ccccc2c2cc(/C=N/O)ccc21 -50%
Cc1ccccc1NC(=O)CSc1[nH]c(=O)cc(C)c1C#N -5.2%
CCN1CCN(Cc2ccc(NC(=O)c3ccc(C)c(NC(=O)c4csc(-c5ccncc5)n4)c3)cc2C(F)(F)F)CC1 -1.6%
Cn1c(-c2ccccc2)c(C=O)c2ccccc21 7.44%
Cc1ccc(S(=O)(=O)/N=C2\C=C(Nc3cccc(C(=O)O)c3)C(=O)c3ccccc32)c(C)c1 -54.7%
Cc1ccccc1NC(=O)C1CCCN1S(=O)(=O)c1ccc2c(c1)n(C)c(=O)c(=O)n2C (configuration not stated) -5.91%
CCOC(=O)C[C@H]1c2cc(C(F)(F)F)ccc2S(=O)(=O)N1C(C)C 11%
COc1ccc(-c2nn(-c3ccccc3)cc2CO)cc1 0.31%
Cc1nc2c(c3c1[nH]c1ccccc13)C(=O)CC(C)(C)C2 -41.5%
CN(C)S(=O)(=O)c1ccc(Cl)c(C(=O)Nc2cccc3ncccc23)c1 3.66%
OCC[C@@H]1C[C@H](O)[C@@H](O)[C@@]2(CCc3ccccc3CO2)O1 2.35%
COC(=O)c1cc(NC(=O)Nc2cccc(Cl)c2)ccc1Cl 8.6%
CC(=O)c1cccc(NC(=O)Nc2cccs2)c1 -6.65%
COc1ccc(S(=O)(=O)N(C)C[C@H]2Oc3ccc(NS(=O)(=O)c4cccs4)cc3CC(=O)N([C@H](C)CO)C[C@H]2C)cc1 6.05%
CCOc1ccc(C2CC(c3cccc(OC)c3)Nc3nc(N)nn32)cc1 (configuration not stated) 2.82%
N#C/C(=C\c1ccc(O)c(O)c1)C(=O)NCCc1ccccc1 -29.2%
COc1cccc(C(=O)c2sc(NC(C)C)nc2N)c1 5.66%
O=C1CC(c2ccc(S(=O)(=O)NC3CC3)cc2)CN1 (configuration not stated) 2.56%
CNC(=O)c1cc2c(s1)-c1ccccc1CC2 -14.8%
Cn1c2ccccc2c2cc(/C=N/NC(=O)c3cc(O)ccc3O)ccc21 -0.468%
Cc1ccnc(NC(=O)c2cccc(S(=O)(=O)N3CCN(c4ccccc4)CC3)c2)c1 6.18%
COc1ccc(-n2c(Cn3c(=O)sc4ccccc43)nnc2SCC(=O)N2CCOCC2)cc1 -5.17%
c1ccc(-c2csc3nnc(SCc4ccc5c(c4)OCO5)n23)cc1 14.3%
COc1ccc2c(c1)C(=NN)c1cc(OC)ccc1-2 4.46%
CC(C)NC(=O)Nc1cccc2c1O[C@H](CN(C)C(=O)NC1CCCCC1)[C@H](C)CN([C@H](C)CO)C2=O -2.59%
CC(C)C[C@H]1COCCS(=O)(=O)N1Cc1cccc(Cl)c1 14.4%
CC(=O)C1C(c2ccc(Cl)cc2)NC(=O)NC1(O)C(F)(F)F (configuration not stated) -2.34%
Cn1c(C(=O)N2CCCC2)cc2c(=O)n(C)c3ccccc3c21 -14%
Fc1ccc(-c2nnc3sc(C4COc5ccccc5O4)nn23)cc1 (configuration not stated) 10.9%
NC(=O)c1cc2ccccc2oc1=NCc1ccccc1 5.63%
Nc1c(C(=O)NCc2ccccc2)nnn1Cc1ccccc1 -6.06%
S=c1[nH]cc(-c2ccc(Cl)cc2)n1Cc1ccccc1 -12.1%
C=C(C)Cn1c(N2CCN(CC)CC2)nc2c1c(=O)[nH]c(=O)n2C 9.32%
COCCCn1c(SCC(=O)NC2CCCCC2)nnc1-c1ccncc1 -4.11%
Nc1nc(N)nc(-c2ccc(Cl)c(Cl)c2)n1 -34.5%
CCNc1nc(N)nc(-c2cc(Cl)ccc2O)n1 -0.458%
Cc1cccc(NC(=O)c2cnc3sccn3c2=O)n1 5.97%
O=C(Nc1ccc(Cl)c(Cl)c1)OCc1cnc(Cl)s1 -3.39%
Cc1cc(O)c2c(c1)C(=O)c1cc(O)cc(O)c1C2=O -40.8%
CC1CCN(c2ncnc3nc[nH]c23)CC1 -3.53%
O=C(c1cccc2c1-c1ccccc1/C2=N/O)N1CCCCC1 5.52%
NC(=O)N/N=C1\c2ccccc2-c2c(C(N)=O)cccc21 13.6%
CCOC(=O)c1cnc2ccc(C)cc2c1Nc1ccc(N2CCOCC2)cc1 -8%
N#Cc1c(=O)c2nc(NCCCO)ncc2n2c(=O)c3ccccc3[nH]c12 3.42%
O=C(NNC1=C(C(=O)C(F)(F)F)CCC1)c1ccccc1O 19.1%
c1csc(CNc2ncnc3ccc(-c4ccoc4)cc23)c1 4.22%
N#CCSc1nc(Nc2ccc3c(c2)OCO3)c2ccccc2n1 -33.6%
c1cncc(-c2nc(NCc3ccco3)c3ccccc3n2)c1 -22.1%
CC(Nc1nc(-c2cccnc2)nc2ccccc12)c1ccc(F)cc1 (configuration not stated) -33.2%
Cc1nnc2c3ccccc3c(-c3cccs3)nn12 4.82%
CCN(CC)CCCNC(=O)c1cc2c(=O)n(C)c3ccccc3c2n1C -19.7%
CCCn1c2ccccc2c2cn[nH]c(=O)c21 4.44%
O=C(NCCc1ccccc1)C1CCN(S(=O)(=O)c2ccc(Br)s2)CC1 2.48%
N#Cc1nc(-c2ccccc2Cl)oc1NCC1CCCO1 (configuration not stated) -2%
COc1ccc(C(=O)N2CCN(c3c(C)cccc3C)CC2)cc1OC 11.9%
C=CCNC(=S)Nc1ccc2cn[nH]c2c1 -33.4%
Cc1ccc(CCNC(=O)C2CCN(S(=O)(=O)c3cccc4nonc34)CC2)cc1 4.41%
CCN(CC)c1ccc(NC(=O)CCc2nnc3ccc(N4CCCCC4)nn23)c(C)c1 9.53%
NS(=O)(=O)c1ccc(-c2ccc(/C=C3\SC(=O)NC3=O)o2)cc1 6.26%
Cc1ccc(C(=O)c2coc3ccc(OCC(=O)O)cc23)cc1 -3.85%
